ChEMBL document CHEMBL3988442, “University of Dundee, Small-Polar-MMV Screening Library” (2021)
For some assays here: Results with a measured potency or affinity are listed apart.

Assays:
Design in all cases: scale not given: direction of the effect not stated beside the values
[1] = target: Protein translocase subunit SecA (Escherichia coli (strain K12)) (UniProt P10408); experiment: Assay to Identify E. coli SecA ATPase Inhibitors; format: functional; conditions: 30 µM
[2] = target: T1, Ubiquitin-activating enzyme e1, putative (Leishmania donovani (strain BPK282A1)) (UniProt E9BSI1); experiment: Leishmania donovani Ubiquitin Activating Enzyme (LdE1); format: functional; conditions: 30 µM
T1 sequence (whole entry): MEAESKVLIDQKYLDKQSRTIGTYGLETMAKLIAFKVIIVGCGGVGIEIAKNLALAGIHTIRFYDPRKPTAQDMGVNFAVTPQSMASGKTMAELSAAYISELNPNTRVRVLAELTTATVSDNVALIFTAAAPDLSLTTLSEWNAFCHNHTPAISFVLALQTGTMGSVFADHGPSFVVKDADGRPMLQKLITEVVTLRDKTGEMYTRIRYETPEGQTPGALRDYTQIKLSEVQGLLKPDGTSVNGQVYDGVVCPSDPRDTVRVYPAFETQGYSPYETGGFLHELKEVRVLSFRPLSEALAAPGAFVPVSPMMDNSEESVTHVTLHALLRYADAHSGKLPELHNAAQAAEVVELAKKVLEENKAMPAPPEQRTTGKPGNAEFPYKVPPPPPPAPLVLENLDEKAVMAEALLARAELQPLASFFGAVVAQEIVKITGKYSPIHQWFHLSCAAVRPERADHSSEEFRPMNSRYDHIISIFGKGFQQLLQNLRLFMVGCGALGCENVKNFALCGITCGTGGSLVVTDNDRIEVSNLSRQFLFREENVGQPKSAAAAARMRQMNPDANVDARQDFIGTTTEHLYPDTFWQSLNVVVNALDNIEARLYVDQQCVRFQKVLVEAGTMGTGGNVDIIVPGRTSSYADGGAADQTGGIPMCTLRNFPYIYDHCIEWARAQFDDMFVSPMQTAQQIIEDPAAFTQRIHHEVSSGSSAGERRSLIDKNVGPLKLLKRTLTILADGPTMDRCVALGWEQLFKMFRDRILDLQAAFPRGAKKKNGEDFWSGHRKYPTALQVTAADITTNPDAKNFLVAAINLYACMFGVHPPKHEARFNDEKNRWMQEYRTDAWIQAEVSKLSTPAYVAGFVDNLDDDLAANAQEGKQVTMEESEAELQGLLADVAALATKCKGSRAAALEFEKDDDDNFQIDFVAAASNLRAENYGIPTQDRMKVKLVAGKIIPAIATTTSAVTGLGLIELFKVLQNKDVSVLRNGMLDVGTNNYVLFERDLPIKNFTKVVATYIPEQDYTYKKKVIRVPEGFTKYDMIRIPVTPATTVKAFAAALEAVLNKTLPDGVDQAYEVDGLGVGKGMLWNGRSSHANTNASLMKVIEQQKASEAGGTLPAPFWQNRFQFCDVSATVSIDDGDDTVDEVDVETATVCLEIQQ

[3] = target: Sialic acid-binding Ig-like lectin 9 (Homo sapiens) (UniProt Q9Y336); experiment: Hs-Siglec9 ALPHAscreen SOP 20170721; conditions: 10 µM
[4] = system: Trypanosoma cruzi; experiment: Trypanosoma cruzi phosphomannomutase and mannose-1-phosphate guanylyltransferase assay; format: functional; conditions: 10 µM
[5] = target: T2, Arginase-2, mitochondrial (Homo sapiens) (UniProt P78540); experiment: in vitro enzyme assay to detect the production of urea directly proportional to the activity of Arginase II; format: functional; conditions: 33.3 µM; also: in the data most compounds retested in dose-response had high values
T2 sequence (whole entry): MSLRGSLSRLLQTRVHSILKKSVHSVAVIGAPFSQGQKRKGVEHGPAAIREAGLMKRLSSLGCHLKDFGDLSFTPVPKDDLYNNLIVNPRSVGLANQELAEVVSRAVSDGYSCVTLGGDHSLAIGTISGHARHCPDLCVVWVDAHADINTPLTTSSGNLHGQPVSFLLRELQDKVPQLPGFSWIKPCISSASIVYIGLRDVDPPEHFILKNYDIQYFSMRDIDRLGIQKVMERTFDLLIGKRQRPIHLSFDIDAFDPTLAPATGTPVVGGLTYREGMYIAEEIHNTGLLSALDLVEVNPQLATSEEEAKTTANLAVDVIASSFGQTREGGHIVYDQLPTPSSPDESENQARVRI

[6] = target: T3, Proteasome subunit beta (Trypanosoma cruzi) (UniProt O96673); experiment: Trypanosoma cruzi proteasome chymotrypsin-like activity (TcProtChymo) assay.; also: in the data most compounds retested in dose-response had high values; format: functional; conditions: 9.37 µM
T3 sequence (whole entry): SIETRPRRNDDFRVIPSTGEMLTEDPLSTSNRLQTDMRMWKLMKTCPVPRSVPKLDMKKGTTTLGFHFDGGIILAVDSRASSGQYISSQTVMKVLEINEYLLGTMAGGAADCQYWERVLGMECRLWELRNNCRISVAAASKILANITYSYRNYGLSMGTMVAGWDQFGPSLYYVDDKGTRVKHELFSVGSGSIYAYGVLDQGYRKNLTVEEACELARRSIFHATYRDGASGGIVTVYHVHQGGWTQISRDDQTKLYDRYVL

[7] = species on record: Homo sapiens; experiment: To identify inhibition of the IFN signalling (Jak-Stat) pathway via expression of an eGFP reporter gene under the control of an IFN-stimulated response element (ISRE) containing MxA promoter.; format: functional; conditions: 30 µM
[8] = target: T4, Tyrosyl-tRNA synthetase, putative (Trypanosoma cruzi (strain CL Brener)) (UniProt Q4DSP6); experiment: Trypanosoma cruzi tyrosyl tRNA synthetase (TcYRS) _High Tyrosine SOP; format: functional; conditions: 30 µM; also: in the data most compounds retested in dose-response had high values
T4 sequence (whole entry): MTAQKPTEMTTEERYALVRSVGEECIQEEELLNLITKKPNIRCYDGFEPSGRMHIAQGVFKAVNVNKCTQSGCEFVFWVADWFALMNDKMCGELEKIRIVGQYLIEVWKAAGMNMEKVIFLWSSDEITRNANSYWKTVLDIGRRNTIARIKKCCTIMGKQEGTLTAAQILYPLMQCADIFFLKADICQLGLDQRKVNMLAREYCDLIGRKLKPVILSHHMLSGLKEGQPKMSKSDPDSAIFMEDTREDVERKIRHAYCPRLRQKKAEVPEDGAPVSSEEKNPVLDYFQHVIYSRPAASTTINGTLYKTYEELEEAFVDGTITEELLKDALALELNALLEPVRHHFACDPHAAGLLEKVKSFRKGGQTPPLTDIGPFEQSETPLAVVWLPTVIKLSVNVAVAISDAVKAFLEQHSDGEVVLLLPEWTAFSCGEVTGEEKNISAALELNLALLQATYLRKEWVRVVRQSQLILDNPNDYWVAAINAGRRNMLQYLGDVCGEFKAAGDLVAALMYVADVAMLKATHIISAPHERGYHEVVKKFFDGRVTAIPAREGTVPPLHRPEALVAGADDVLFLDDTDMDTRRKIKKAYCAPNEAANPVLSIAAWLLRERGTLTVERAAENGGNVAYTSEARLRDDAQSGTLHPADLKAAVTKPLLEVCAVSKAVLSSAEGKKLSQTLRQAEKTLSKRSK

[9] = target: T4, Tyrosyl-tRNA synthetase, putative (Trypanosoma cruzi (strain CL Brener)); experiment: Trypanosoma cruzi tyrosyl tRNA synthetase (TcYRS) SOP; format: functional; conditions: 30 µM
[10] = target: Chromo domain-containing protein 1 (Saccharomyces cerevisiae (strain ATCC 204508 / S288c) (Baker's yeast)) (UniProt P32657); experiment: ScCHD-1 Enzyme Inhibition Assay; format: functional; conditions: 30 µM; also: in the data most compounds retested in dose-response had high values
Sequence of Chromo domain-containing protein 1 (Saccharomyces cerevisiae (strain ATCC 204508 / S288c) (Baker's yeast)) (P32657 whole entry, the tested form may be a part): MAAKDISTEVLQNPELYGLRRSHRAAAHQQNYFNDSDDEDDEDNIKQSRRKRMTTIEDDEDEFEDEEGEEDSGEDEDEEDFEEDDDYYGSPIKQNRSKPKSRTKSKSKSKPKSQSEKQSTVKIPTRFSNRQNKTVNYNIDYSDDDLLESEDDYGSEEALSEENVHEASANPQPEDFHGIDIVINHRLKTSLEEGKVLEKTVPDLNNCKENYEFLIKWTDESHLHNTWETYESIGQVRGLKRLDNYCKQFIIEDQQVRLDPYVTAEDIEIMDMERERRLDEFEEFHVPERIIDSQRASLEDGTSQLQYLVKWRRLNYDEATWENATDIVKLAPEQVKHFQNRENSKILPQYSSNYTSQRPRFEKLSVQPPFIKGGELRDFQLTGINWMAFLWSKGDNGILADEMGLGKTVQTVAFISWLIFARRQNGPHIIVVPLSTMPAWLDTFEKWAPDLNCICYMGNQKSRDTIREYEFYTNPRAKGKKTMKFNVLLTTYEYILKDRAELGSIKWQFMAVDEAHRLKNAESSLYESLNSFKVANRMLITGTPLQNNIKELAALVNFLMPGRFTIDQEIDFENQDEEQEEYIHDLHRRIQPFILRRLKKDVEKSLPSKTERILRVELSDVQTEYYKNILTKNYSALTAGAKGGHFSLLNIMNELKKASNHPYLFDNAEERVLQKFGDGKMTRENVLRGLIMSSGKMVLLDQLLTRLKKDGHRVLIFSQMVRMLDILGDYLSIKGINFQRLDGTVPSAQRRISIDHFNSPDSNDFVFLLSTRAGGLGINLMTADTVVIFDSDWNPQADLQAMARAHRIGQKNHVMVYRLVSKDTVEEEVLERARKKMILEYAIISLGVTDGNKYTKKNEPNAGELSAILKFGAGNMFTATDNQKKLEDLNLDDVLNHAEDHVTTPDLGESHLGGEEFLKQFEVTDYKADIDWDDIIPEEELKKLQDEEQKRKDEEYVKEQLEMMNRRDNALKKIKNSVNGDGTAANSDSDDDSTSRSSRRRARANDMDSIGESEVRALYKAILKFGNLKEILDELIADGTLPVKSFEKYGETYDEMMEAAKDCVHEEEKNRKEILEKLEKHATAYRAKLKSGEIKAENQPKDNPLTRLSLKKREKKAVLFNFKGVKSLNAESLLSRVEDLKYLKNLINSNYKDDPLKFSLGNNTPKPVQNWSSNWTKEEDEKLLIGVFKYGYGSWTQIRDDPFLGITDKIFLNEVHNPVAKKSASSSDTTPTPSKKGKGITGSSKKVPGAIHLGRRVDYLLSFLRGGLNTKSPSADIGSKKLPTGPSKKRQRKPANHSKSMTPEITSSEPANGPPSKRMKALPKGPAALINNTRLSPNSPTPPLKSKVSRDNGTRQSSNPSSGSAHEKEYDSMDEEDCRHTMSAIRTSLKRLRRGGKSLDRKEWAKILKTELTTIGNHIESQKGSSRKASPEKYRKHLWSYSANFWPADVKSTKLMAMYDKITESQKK

Sequence of Protein translocase subunit SecA (Escherichia coli (strain K12)) (P10408 whole entry): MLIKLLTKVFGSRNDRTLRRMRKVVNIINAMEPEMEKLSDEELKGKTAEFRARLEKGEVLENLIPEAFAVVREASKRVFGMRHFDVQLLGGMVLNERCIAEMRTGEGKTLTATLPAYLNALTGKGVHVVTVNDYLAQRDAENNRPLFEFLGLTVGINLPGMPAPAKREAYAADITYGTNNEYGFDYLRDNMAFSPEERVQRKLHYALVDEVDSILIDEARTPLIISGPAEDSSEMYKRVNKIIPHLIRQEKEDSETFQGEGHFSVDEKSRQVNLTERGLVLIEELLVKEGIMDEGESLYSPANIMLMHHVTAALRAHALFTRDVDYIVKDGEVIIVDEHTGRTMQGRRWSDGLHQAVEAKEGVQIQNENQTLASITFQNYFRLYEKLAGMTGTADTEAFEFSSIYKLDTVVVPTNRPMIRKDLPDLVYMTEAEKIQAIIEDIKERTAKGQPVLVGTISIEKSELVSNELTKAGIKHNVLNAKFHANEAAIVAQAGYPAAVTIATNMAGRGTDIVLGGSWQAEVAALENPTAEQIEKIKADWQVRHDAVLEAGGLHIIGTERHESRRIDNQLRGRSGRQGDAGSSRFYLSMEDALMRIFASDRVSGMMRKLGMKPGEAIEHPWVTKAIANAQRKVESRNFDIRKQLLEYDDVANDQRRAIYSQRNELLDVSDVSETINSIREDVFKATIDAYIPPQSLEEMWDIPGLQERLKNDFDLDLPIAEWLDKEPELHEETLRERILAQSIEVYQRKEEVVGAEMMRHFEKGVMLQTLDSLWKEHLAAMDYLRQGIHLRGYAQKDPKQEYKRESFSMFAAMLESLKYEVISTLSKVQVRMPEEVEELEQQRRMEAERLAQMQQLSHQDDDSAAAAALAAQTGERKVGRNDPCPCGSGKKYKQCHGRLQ
Sequence of Sialic acid-binding Ig-like lectin 9 (Homo sapiens) (Q9Y336 whole entry): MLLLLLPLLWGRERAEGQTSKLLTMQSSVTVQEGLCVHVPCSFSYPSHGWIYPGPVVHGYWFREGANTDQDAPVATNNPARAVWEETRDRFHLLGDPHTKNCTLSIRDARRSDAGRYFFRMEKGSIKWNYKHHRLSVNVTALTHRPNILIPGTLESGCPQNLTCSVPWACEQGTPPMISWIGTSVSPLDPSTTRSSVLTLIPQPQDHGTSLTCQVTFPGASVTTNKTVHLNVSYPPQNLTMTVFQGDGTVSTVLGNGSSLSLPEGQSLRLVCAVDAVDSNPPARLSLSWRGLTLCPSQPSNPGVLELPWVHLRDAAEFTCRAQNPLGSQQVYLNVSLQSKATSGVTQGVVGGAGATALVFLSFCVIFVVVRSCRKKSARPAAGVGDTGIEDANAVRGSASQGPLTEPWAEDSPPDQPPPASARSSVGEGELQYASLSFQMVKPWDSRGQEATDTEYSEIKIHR

SMILES	Percent Effect [1]	Percent Effect [2]	Percent Effect [3]	Percent Effect [4]	Percent Effect [5]	Percent Effect [6]	Percent Effect [7]	Percent Effect [8]	Percent Effect [9]	Percent Effect [10]
O=C(Cc1cccs1)N1CC[C@H]2[C@@H]1CCC(=O)N2c1cccnc1	-2.81%	29.9%	-3.71%	-1.31%	1.37%	16.1%	-2.71%	3.87%	7.5%	-11%
Cc1ccc(S(=O)(=O)N2CCOc3ccccc32)cc1C(=O)O	-0.902%	-5.13%	-13.7%	-1.03%	1.23%	11.5%	1.07%	-7.18%	6.02%	-6.35%
CS(=O)(=O)N1Cc2ccccc2C2(CCN(C(=O)c3ccno3)CC2)C1	2.76%	19.5%	-5.73%	-10.7%	5.48%	18.4%	9.88%	6.76%	7.5%	-10.6%
O=C1NCc2ccc(NC(=O)C3CCCN3c3nccs3)cc21 (stereo not given)	0.371%	-7.69%	12.8%	0.0939%	-1.23%	1.96%	-7.22%	-0.478%	-6.02%	105%
Cc1ccc2oc(C(=O)N3CCC(C(=O)N4CCCC4)CC3)cc2n1	-3.66%	7.69%	1.13%	2.35%	6.56%	-0.768%	7.89%	9.09%	18.1%	-0.651%
COc1cc(C(=O)N2CCCS2(=O)=O)ccc1C	-4.9%	-2.67%	-1.38%	4.82%	-3.99%	14.7%	1.35%	4.74%	10.3%	-8.07%
Cc1ncsc1-c1nnc(C2CCN(CC3CCCCC3)CC2)o1	1.3%	14.7%	-11.6%	-1.97%	0.443%	14.8%	25.8%	-3.17%	5%	-21.3%
CC(c1nc(C2CC2)no1)N1CCN(Cc2cccc(C#N)c2)CC1 (stereo not given)	-5.05%	15.4%	-15.7%	5.35%	-4.1%	10.5%	3.36%	3.35%	20.5%	-0.399%
CS(=O)(=O)NCC1CCCN(C(=O)COc2ccc(F)cc2)C1 (stereo not given)	-1.75%	10.3%	-7.96%	9.86%	1.23%	3.5%	12.5%	4.31%	-146%	-6.15%
O=C(Cc1c[nH]c2ccccc12)N1CCC(Nc2cccnn2)CC1	-6.75%	15.6%	5.29%	-4.1%	3.07%	5.96%	5.15%	7.84%	16.5%	-5.46%
Cc1cnc(CN(C)C2CCN(Cc3ccccc3C#N)C2)o1 (stereo not given)	0.623%	13.3%	-5.38%	-5.82%	3.1%	18.4%	2.92%	3.68%	7.69%	-11.8%
CN(C(=O)Cc1c[nH]c2ccccc12)C1CCN(c2ccccn2)CC1	-4.77%	2.67%	-1.22%	-3.81%	1.77%	4.16%	31.5%	3.68%	0%	-14.4%
O=C(C1CCCCC1)N1CCC2(CCCN2CC2CC2)CC1	-2.94%	11.7%	-2.33%	-3.56%	1.37%	3.18%	13.7%	2.9%	2.5%	-6.38%
Cc1n[nH]c(=O)c2c(NC(=O)CN3CCC(O)CC3)oc(C)c12	-1.08%	10.3%	-12.1%	-8.17%	0.41%	19.4%	21.8%	4.31%	10.8%	-5.11%
